From PubChem BioAssay (NCATS)
Where “and” joins values, the source holds several entries; their conditions need not be identical. Equal entries are not always repeated. Results filed as inconclusive are left out. Where a call stands in place of a potency, no number is given. Calls of active or inactive are those of the source. Unless noted, calls come from the whole dose curve; as a rule, active = well fitted curve in the direction sought with a large enough effect; inconclusive = small, poorly fitted or top-dose-only effect, or another doubt; inactive = no such curve, though single readings can be large; an effect the other way counts as inactive or inconclusive.

Tests used:
[1] = Cell Viability - BJ (AID 421; calls by dose curve;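 note: potency is the fitted concentration of half-maximal effect; cells exposed to compound for 40 hours at 37 °C before readout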); details: BJ fibroblast viability, qHTS
Method in brief: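 Quantitative HTS: ATP depletion in BJ cells after 40 hr compound exposure in complete culture medium, detected with CellTiter-Glo; AC50 from standard Hill fits.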

[2] = Cell Viability - Jurkat (AID 426;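 active = dose-dependent loss of cell ATP signal giving a full or clear fitted curve, ranked by lower potency value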;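 note: potency is the fitted concentration of half-maximal effect; cells exposed to compound for 40 hours at 37 °C before ATP read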); details: qHTS
Method in brief: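 Seed 5000 Jurkat E6-1 cells/well; add compound; incubate 40 hr at 37 °C; add CellTiter-Glo; wait 20 min at room temperature; read luminescence. Fit concentration-response with Hill equation for AC50.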

[3] = Cell Viability - Hek293 (AID 427;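 active = compounds whose dose-response curve shows a full or clear partial loss of cell viability, called from curve shape rather than a numeric limit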;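 note: potency is the fitted concentration of half-maximal effect; cells exposed to compound for 40 hours at 37 °C before reading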); details: qHTS
Method in brief: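 AC50 values derive from Hill-modelled concentration-response of ATP-based luminescence, normalized between DMSO-only and 100 uM tamoxifen controls. Cells were exposed in complete culture medium for 40 hr at 37 °C before detection.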

[4] = Cell Viability - SK-N-SH (AID 435; calls by dose curve;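 note: potency is the fitted concentration of half-maximal effect; compound exposure lasted 40 h at 37 °C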); details: SK-N-SH neuroblastoma cell viability qHTS
Method in brief: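 CellTiter-Glo ATP luminescence, 20 min RT read; cells pre-plated 5 hr, compound 40 hr at 37 °C, 1500 cells/well, complete medium. Normalized DMSO = 0, 100 uM tamoxifen = 100% inhibition; Hill-fit AC50.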

[5] = Cell Viability - HUV-EC-C (AID 542); details: HUV-EC-C endothelial cell viability, qHTS; series mostly up to 92.2 µM;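 note: cells exposed to compound for 40 hours; nearly all actives have a fitted effect of over 35% in size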
Method in brief: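 Decrease in cellular ATP, quantified by luciferase luminescence, reflects toxicity in normal human vascular endothelial HUV-EC-C cells given compound for 40 hr in complete culture medium. Values are AC50s from concentration-response curves.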

[6] = Cell Viability - H-4-II-E (AID 543); details: H-4-II-E rat hepatoma viability; series mostly up to 92.2 µM;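 note: cells exposed to compound for 40 hours; nearly all actives have a fitted effect of over 35% in size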
Method in brief: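 Here, cytotoxicity is measured in the rat hepatoma line H-4-II-E as loss of intracellular ATP after 40 hr compound treatment, detected by luciferase luminescence.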

[7] = Cell Viability - Renal Proximal Tubule (AID 545); details: renal proximal tubule cells viability; series mostly up to 91.7 µM;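 note: cells exposed to compound for 40 hours; nearly all actives have a fitted effect of over 40% in size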
Method in brief: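 Rat kidney proximal tubule cells, freshly isolated; 1000 cells/well, 5 hr settle, compound 40 hr 37 °C. CellTiter-Glo 20 min RT, luminescence read. AC50 by standard Hill fit.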

[8] = Cell Viability - LYMP2-015 (AID 971); details: LYMP2-015 lymphoblastoid cell viability; series mostly up to 92.2 µM;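 note: cells exposed to compound for 24 h; nearly all actives have a fitted effect of over 55% in size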
Method in brief: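 Acute toxicity was scored as a concentration-dependent drop in intracellular ATP in lymphoblastoid cells after 24 hr compound exposure in complete medium. Detection used CellTiter-Glo luciferase luminescence.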

[9] = Cell Viability - LYMP2-019 (AID 973); details: LYMP2-019 lymphoblastoid cell line viability; series mostly up to 92.2 µM;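 note: cells exposed to compound for 24 h at 37 °C; nearly all actives have a fitted effect of over 55% in size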
Method in brief: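 Cells plated at 2500/well and allowed 5 hr at 37 C before compound addition. After 24 hr incubation, CellTiter-Glo reagent was added, plates sat 30 min at room temperature, and luminescence was recorded.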

[10] = Cell Viability - LYMP2-012 (AID 982); details: LYMP2-012 lymphoblastoid cell viability qHTS; series mostly up to 92.2 µM;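 note: cellular ATP by luciferase luminescence where a drop means cytotoxicity; cells exposed to compound for one day before reading; nearly all actives have a fitted effect of over 55% in size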
[11] = Cell Viability - LYMP2-020 (AID 986); details: series mostly up to 92.2 µM;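 note: cells exposed to compound for 24 h at 37 °C; nearly all actives have a fitted effect of over 55% in size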
Method in brief: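 Acute cytotoxicity in a human lymphoblastoid line is scored as a concentration-dependent fall in cellular ATP after 24 hr at 37 C in complete medium. The positive control is tetraoctylammonium bromide, and potency is given as Hill-fit AC50.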

[12] = Cell Viability - LYMP2-022 (AID 987); details: LYMP2-022 lymphoblastoid cell viability; series mostly up to 92.2 µM; note: nearly all actives have a fitted effect of over 55% in size
Method in brief: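 Acute toxicity in a human lymphoblastoid line is scored as decreased intracellular ATP after 24 hr compound treatment at 37 C. ATP is measured by CellTiter-Glo luminescence; curves are fitted with the Hill equation to give AC50.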

[13] = Cell Viability - LYMP2-026 (AID 989); details: LYMP2-026 lymphoblastoid cell viability, qHTS; series mostly up to 92.2 µM;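 note: cells exposed to compound for 24 h at 37 °C; nearly all actives have a fitted effect of over 50% in size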
Method in brief: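 Concentration-dependent loss of intracellular ATP in human lymphoblastoid cells after 24 hr at 37 C, quantified by luciferase luminescence. AC50 derived from standard Hill equation.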

[14] = Cell Viability - LYMP1-002 - Assay at 40 hr (AID 994); details: LYMP1-002 lymphoblastoid cell viability; series mostly up to 92.2 µM; note: nearly all actives have a fitted effect of over 60% in size
Method in brief: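 Viability in the human lymphoblastoid line was measured as intracellular ATP via CellTiter-Glo after 40 hr compound exposure. Tetraoctylammonium bromide served as positive control.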

[15] = qHTS assay for small molecule agonists of retinoid X receptor alpha signaling (AID 588544; calls by dose curve); details: HEK293T RXRa-UAS-bla, beta-lactamase reporter, 18 h; 530 nm emission
[16] = target: Retinoic acid receptor RXR-alpha (Homo sapiens) (UniProt P19793); assay: as above; details: HEK293T RXRa-UAS-bla, beta-lactamase reporter, 18 h; series mostly up to 76.7 µM
[17] = target: Thyroid hormone receptor beta (Homo sapiens) (UniProt P10828); assay: qHTS assay for small molecule agonists of thyroid hormone receptor beta signaling (AID 588545; calls by dose curve); details: TR-UAS-bla GripTite HEK 293, beta-lactamase ratio, agonist mode, 18 h; series mostly up to 76.7 µM
Method in brief: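 Beta-lactamase reporter activity under TR response element control is measured in HEK 293 cells after 18 hrs compound exposure. Signal is ratiometric CCF4 fluorescence, 460/530 nm.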

[18] = qHTS assay for small molecule antagonists of retinoid X receptor alpha signaling (AID 588546; active = well fitted inhibition curve with a large enough effect in the signal ratio, with a control signal flat, not every such curve was filed as active; the % refers to the signal ratio;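 note: cells stimulated with 9-cis-retinoic acid as agonist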); details: HEK293T RXRa-UAS-bla, beta-lactamase ratio, antagonist mode; measured here: W530 green channel, cytotoxicity proxy
Method in brief: (§1)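 Beta-lactamase reporter inhibition, read as CCF4 fluorescence ratio (ex 405, em 460/530 nm) after 2 h at RT. HEK293T UAS-bla cells, 2500/well, were stimulated with 9-cis-RA at 500 or 100 nM final alongside test compound for 18 h at 37 C.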

[19] = target: Retinoic acid receptor RXR-alpha (Homo sapiens) (UniProt P19793); assay: as above; details: HEK293T RXRa-UAS-bla, beta-lactamase ratio, antagonist mode
Method in brief: as §1

[20] = target: Voltage-gated inwardly rectifying potassium channel KCNH2 (Homo sapiens) (UniProt Q12809); assay: qHTS Assay for Small Molecule Inhibitors of the Human hERG Channel Activity (AID 588834); details: U2OS BacMam hERG, FluxOR thallium flux fluorescence; series mostly up to 92.2 µM;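 note: lower thallium flux fluorescence means stronger hERG block; nearly all actives have a fitted effect of over 50% in size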; note: potency is the fitted concentration of half-maximal effect
Method in brief: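 Concentration-response qHTS measuring drop in thallium-sensitive dye signal. U2OS cells carrying BacMam hERG; compound exposure ~10 min, then stimulation buffer and 2 min read at 1 sec intervals.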

Chain of Voltage-gated inwardly rectifying potassium channel KCNH2 (Homo sapiens) (Q12809 whole entry, looked up): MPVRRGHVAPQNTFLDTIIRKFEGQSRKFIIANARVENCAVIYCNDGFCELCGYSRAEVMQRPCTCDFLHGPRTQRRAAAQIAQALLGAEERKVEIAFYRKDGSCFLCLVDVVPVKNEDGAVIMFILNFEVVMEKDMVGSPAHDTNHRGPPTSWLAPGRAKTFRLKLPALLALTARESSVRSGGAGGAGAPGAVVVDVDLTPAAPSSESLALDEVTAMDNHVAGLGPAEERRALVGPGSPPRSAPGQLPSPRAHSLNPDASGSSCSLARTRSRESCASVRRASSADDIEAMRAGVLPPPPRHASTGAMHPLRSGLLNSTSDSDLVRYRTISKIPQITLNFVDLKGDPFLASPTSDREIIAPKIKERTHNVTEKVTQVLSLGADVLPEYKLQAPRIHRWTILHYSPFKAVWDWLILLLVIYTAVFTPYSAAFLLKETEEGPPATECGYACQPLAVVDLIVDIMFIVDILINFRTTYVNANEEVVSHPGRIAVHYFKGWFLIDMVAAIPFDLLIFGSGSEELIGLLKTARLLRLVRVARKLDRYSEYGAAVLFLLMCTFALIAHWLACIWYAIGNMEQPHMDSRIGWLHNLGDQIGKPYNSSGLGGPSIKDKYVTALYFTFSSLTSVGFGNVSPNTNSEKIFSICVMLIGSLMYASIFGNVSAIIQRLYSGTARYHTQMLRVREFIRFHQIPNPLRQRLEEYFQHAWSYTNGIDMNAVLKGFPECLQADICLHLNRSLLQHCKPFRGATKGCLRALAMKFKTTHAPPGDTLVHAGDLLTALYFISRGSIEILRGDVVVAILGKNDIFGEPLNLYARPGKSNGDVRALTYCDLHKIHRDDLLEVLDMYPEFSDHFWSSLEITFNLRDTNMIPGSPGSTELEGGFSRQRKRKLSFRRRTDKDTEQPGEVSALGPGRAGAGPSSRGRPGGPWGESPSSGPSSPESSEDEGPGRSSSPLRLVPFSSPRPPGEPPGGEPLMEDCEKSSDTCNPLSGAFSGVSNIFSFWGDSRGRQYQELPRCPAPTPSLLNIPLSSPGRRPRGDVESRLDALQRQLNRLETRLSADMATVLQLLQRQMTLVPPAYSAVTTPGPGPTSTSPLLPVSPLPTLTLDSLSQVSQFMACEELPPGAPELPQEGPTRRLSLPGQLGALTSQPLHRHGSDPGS
Chain of Retinoic acid receptor RXR-alpha (Homo sapiens) (P19793 whole entry, looked up): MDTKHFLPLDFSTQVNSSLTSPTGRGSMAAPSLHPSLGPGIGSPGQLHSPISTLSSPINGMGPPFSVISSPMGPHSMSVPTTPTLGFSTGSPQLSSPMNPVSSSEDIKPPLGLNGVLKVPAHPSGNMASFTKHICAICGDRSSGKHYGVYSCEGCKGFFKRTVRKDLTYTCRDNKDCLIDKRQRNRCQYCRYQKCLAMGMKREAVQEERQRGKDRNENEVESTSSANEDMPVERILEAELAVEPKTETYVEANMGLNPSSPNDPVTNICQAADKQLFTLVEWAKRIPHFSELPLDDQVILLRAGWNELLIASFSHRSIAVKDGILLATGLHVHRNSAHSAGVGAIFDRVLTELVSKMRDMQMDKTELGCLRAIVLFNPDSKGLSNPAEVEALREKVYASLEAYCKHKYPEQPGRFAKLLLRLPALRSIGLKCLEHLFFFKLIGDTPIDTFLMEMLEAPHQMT
Chain of Thyroid hormone receptor beta (Homo sapiens) (P10828 whole entry, looked up): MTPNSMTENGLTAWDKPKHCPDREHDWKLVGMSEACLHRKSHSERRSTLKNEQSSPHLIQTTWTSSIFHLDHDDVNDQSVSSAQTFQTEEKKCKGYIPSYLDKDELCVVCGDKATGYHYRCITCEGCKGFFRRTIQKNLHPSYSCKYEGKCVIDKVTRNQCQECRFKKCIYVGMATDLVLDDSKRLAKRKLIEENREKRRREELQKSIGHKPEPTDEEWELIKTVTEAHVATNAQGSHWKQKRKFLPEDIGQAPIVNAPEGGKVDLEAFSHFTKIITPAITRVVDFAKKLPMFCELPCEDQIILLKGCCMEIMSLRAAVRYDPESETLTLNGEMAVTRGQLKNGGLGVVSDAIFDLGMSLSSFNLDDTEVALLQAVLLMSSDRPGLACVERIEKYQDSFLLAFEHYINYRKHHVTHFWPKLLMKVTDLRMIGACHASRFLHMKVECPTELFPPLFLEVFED

| SMILES | Potency [1] | Potency [2] | Potency [3] | Potency [4] | Potency [5] | Potency [6] | outcome [7] | Potency [8] | Potency [9] | Potency [10] | Potency [11] | Potency [12] | Potency [13] | Potency [14] | max response [15] | outcome [16] | Potency [17] | max response [18] | max response [19] | Potency [20] |
| --- | --- | --- | --- | --- | --- | --- | --- | --- | --- | --- | --- | --- | --- | --- | --- | --- | --- | --- | --- | --- |
| O=C(O)CBr | > 92 µM (inactive) | > 92 µM (inactive) | > 92 µM (inactive) | > 92 µM (inactive) | inactive | inactive | inactive | inactive | inactive | inactive | inactive | inactive | inactive | inactive | -13.9% | inactive | inactive | -7.96% | -0.759% (inactive) | inactive |
| Nc1ccc2ccccc2c1 | > 92 µM (inactive) | > 92 µM (inactive) | > 92 µM (inactive) | > 92 µM (inactive) | inactive | inactive | inactive | inactive | inactive | inactive | inactive | inactive | inactive | inactive | -8.86% | inactive | inactive | -4.26% | -0.227% (inactive) | inactive |
| Cl/C=C/CCl | > 92 µM (inactive) | > 92 µM (inactive) | > 92 µM (inactive) | > 92 µM (inactive) | inactive | inactive | inactive | inactive | inactive | inactive | inactive | inactive | inactive | inactive | -6.27% | inactive | inactive | 3.06% | 3.74% (inactive) | inactive |
| CN(C)C(=O)Nc1cccc(C(F)(F)F)c1 | > 92 µM (inactive) | > 92 µM (inactive) | > 92 µM (inactive) | > 92 µM (inactive) | inactive | inactive | inactive | inactive | inactive | inactive | inactive | inactive | inactive | inactive | -22.3% and -23.1% | inactive | inactive | -7% and -2.56% | 1.67% (inactive) and -16% (inactive) | inactive |
| Oc1ccc(Cl)c(Cl)c1 | > 92 µM (inactive) | > 92 µM (inactive) | > 92 µM (inactive) | > 92 µM (inactive) | inactive | inactive | inactive | inactive | inactive | inactive | inactive | inactive | inactive | inactive | -8.76% | inactive |  | -0.477% | -1% (inactive) | inactive |
| CC(C)CC(C)N (configuration not stated) | > 92 µM (inactive) | > 92 µM (inactive) | > 92 µM (inactive) | > 92 µM (inactive) | inactive | inactive | inactive | inactive | inactive | inactive | inactive | inactive | inactive | inactive | -12.2% | inactive | inactive | -2.75% | 1.28% (inactive) | inactive |
| CCOP(=S)(OCC)SCCSCC | > 92 µM (inactive) | > 92 µM (inactive) | > 92 µM (inactive) | > 92 µM (inactive) | inactive | inactive | inactive | inactive | inactive | inactive | inactive | inactive | inactive | inactive | -7.08% and 7.34% | inactive | inactive | 7.97% and -18.3% | -3% (inactive) and -2.15% (inactive) |  |
| BrCC(Br)C1CCC(Br)C(Br)C1 (configuration not stated) | > 92 µM (inactive) | > 92 µM (inactive) | > 92 µM (inactive) | > 92 µM (inactive) | inactive |  | inactive | inactive | inactive | inactive | inactive | inactive | inactive | inactive | 6.74% | inactive | inactive | -6.79% | 18% (inactive) | 22.4 µM (active) |
| Oc1c(Cl)cccc1Cl | > 92 µM (inactive) | > 92 µM (inactive) | > 92 µM (inactive) | > 92 µM (inactive) | inactive | inactive | inactive | inactive | inactive | inactive | inactive | inactive | inactive | inactive | 9.22% | inactive | inactive | -9.58% | 27.8% (inactive) | inactive |
| C=CCBr | > 92 µM (inactive) | > 92 µM (inactive) | > 92 µM (inactive) | > 92 µM (inactive) | inactive | inactive | inactive | inactive | inactive | inactive | inactive | inactive | inactive | inactive | -11.7% | inactive | inactive | -4.43% | 13.2% (inactive) | inactive |
| Clc1cccc(Cl)c1 | > 92 µM (inactive) | > 92 µM (inactive) | > 92 µM (inactive) | > 92 µM (inactive) | inactive | inactive | inactive | inactive | inactive | inactive | inactive | inactive | inactive | inactive | 5.35% | inactive | inactive | -14.2% | 24.2% (inactive) | inactive |
| COc1c(C(C)(C)C)cc([N+](=O)[O-])c(C)c1[N+](=O)[O-] | > 92 µM (inactive) | > 92 µM (inactive) | > 92 µM (inactive) | > 92 µM (inactive) | inactive | inactive | inactive | inactive | inactive | inactive | inactive | inactive | inactive | inactive | -3.49% | inactive | inactive | -1.47% | -14.3% (inactive) | 31.6 µM (active) |
